# In PubChem BioAssay:
# The source made the active and inactive calls.
# Legend:
# [1] = system: Human papillomavirus type 1a protein E7 (residues 44-93); experiment: HPV1a E7 fragment binders on microarrays, primary screen, biochemical, small-molecule microarray, residues 44-93, 635 nm fluorescence (AID 1108); details: small-molecule microarray binding, fluorescence 635 nm; higher = more signal;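 note: E7 fragment applied at 1 µg/mL in TBST for 1 h at 4 C; score combines spot fluorescence with its signal to noise ratio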
# [2] = modulators of HCV replicon luciferase signal, primary screen, HCV replication inhibitor project, Huh7 cells, luciferase reporter (AID 1109); details: 48 h, higher = more signal;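 note: huh7 hepatoma cells harbouring a luciferase neomycin HCV replicon reporter; luciferase luminescence as measure of HCV replicon replication; test concentration not given here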
# [3] = target: Left-right determination factor 2 (Homo sapiens) (UniProt O00292); experiment: LEFTY2 binders on small-molecule microarrays, primary screen, biochemical, small-molecule microarray, 635 nm fluorescence scan (AID 1110); details: LEFTY2 binding, higher = more signal
# [4] = target: Calmodulin-1 (Homo sapiens) (UniProt P0DP23); experiment: CALM1 binders on microarrays, EGTA buffer, profiling panel, biochemical, small-molecule microarray, Cy5-labelled CALM1 (AID 1111); details: Cy5-CALM1 binding fluorescence, higher = more signal;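 note: labelled calmodulin applied in Tris saline Tween buffer holding calcium plus EGTA and DTT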
# [5] = target: Calmodulin-1 (Homo sapiens) (UniProt P0DP23); experiment: calcium-bound CALM1 binders on microarrays, profiling panel, artefact control for SMM control-protein annotation, biochemical, small-molecule microarray, Cy5-labelled CALM1, plus calcium (AID 1112); details: Cy5-CALM1 binding fluorescence, higher = more signal;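 note: score merges spot fluorescence with signal to noise from triplicate slides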
# [6] = small-molecule microarray binders of probe aWnt5a, primary screen, biochemical, biotinylated probe, 635/667 nm fluorescence (AID 1113); details: higher = more signal;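 note: score merges 667 nm fluorescence intensity with signal-to-noise per printed feature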
# [7] = small-molecule microarray binders of probe aShh, primary screen, biochemical, biotinylated probe, 635/667 nm fluorescence (AID 1114); details: higher = more signal;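 note: probe is biotin-labelled aShh protein from a stem cell growth factor screen; measures binding of labelled protein to compounds printed on the slide; score merges feature fluorescence at 667 nm with signal-to-noise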
# [8] = small-molecule microarray binders of probe aNog, primary screen, biochemical, biotinylated probe, 635/667 nm fluorescence (AID 1115); details: higher = more signal;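 note: probe is biotinylated aNog protein used at 0.15 µg/mL for 1 h at 4 C; z-score combines 667 nm fluorescence of each spot with its signal to noise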
# [9] = target: Torsin-1A-interacting protein 1 (Homo sapiens) (UniProt Q5JTV8); experiment: LAP1 binders from COS7 cell lysate, primary screen, small-molecule microarray, 635/667 nm fluorescence (AID 1116); details: COS7-hLAP1 lysate binding, 635 nm fluorescence, higher = more signal
# [10] = target: Alpha-bungarotoxin (Bungarus multicinctus) (UniProt P60615); experiment: alpha-bungarotoxin binders on microarray, profiling panel, artefact control for SMM control protein annotation, biochemical, small-molecule microarray, Alexa647 label, 635/667 nm fluorescence (AID 1117); details: alpha-BTX-A647 binding fluorescence, higher = more signal
# Albumin (Bos taurus) = Albumin (Bos taurus) (UniProt P02769); experiment: bovine serum albumin binders on microarray, profiling panel, artefact control for SMM control protein annotation, biochemical, small-molecule microarray, Alexa647 label, 635/667 nm fluorescence (AID 1118); details: BSA-A647 binding, fluorescence 635 nm, higher = more signal;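 note: score merges 667 nm emission intensity and signal-to-noise per printed compound spot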
# [11] = small-molecule microarray binders of probe aXIP, primary screen, biochemical, NeuroSMM set, 635/667 nm fluorescence (AID 1119); details: higher = more signal, called active from +8 up or from −8 down;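 note: probe is the protein aXip251-270 applied at 1 µg/mL to compound-printed slides; binding of probe to printed compounds measured as 667 nm fluorescence plus signal to noise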
# [12] = small-molecule binders of probe aNOTCH3, primary screen, biochemical, small-molecule microarray, 635/667 nm fluorescence (AID 1120); details: higher = more signal;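 note: probe is a biotin-tagged antibody raised against NOTCH3 rather than NOTCH3 protein; score merges spot fluorescence near 667 nm with spot signal to noise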
# [13] = small-molecule binders of probe aNOTCH2, primary screen, biochemical, small-molecule microarray, 635/667 nm fluorescence (AID 1121); details: higher = more signal;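 note: score merges feature fluorescence read at 667 nm with its signal to noise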
# [14] = target: Carbonic anhydrase 2 (Homo sapiens) (UniProt P00918); experiment: CAII small-molecule binders, profiling panel, biochemical, small-molecule microarray, Alexa647-labelled CAII (AID 1122); details: CAII-A647 binding fluorescence, higher = more signal
# [15] = COS7 lysate on small-molecule microarray, probe aHis, 635 nm (AID 1123); details: COS7 cell lysate, fluorescence, higher = more signal;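 note: z-score combines 667nm fluorescence intensity with signal-to-noise per printed compound spot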
# [16] = compound binding in COS7 lysate, probe aLAP1, primary screen, cell lysate, small-molecule microarray (AID 1124); details: probe aLAP1, fluorescence, higher = more signal;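 note: lysate comes from COS7 cells expressing LAP1 and is applied at 0.3 µg/mL; score merges spot fluorescence near 667 nm with signal-to-noise over triplicate slides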
# Sam68 (KHDRBS1) = experiment: Sam68 small-molecule binders, primary screen, biochemical, small-molecule microarray, 635 nm fluorescence (AID 1125); details: small-molecule microarray binding, higher = more signal;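 note: score merges 667 nm channel intensity with signal to noise over triplicate slides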
# [17] = system: Chordin-like protein 2 (CHRDL2); experiment: CHRDL2 small-molecule binders, primary screen, biochemical, small-molecule microarray, 635 nm fluorescence (AID 1126); details: small-molecule microarray binding, fluorescence 635 nm; higher = more signal;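 note: printed compound slides probed with Chrdl2 protein at 4 µg/mL for 1 h at 4 C; score merges 667 nm emission intensity with signal to noise over three replicate slides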
# [18] = target: Concanavalin-A (Canavalia ensiformis) (UniProt P02866); experiment: ConA small-molecule binders, primary screen, artefact control for SMM control protein annotation, biochemical, small-molecule microarray, Alexa647 label, 635 nm (AID 1127); details: ConA-A647 binding fluorescence, higher = more signal;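 note: z combines 667 nm emission intensity with signal-to-noise across three replicate slides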
# Sequence of Concanavalin-A (Canavalia ensiformis) (P02866 whole entry, looked up): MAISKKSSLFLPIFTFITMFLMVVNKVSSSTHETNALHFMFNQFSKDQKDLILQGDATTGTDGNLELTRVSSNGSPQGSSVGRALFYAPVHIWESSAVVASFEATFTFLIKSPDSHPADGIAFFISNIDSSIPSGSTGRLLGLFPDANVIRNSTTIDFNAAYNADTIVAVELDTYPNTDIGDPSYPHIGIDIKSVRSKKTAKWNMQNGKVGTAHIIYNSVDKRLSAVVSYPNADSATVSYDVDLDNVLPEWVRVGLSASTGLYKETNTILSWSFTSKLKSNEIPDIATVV
# Sequence of Albumin (Bos taurus) (P02769 whole entry, looked up): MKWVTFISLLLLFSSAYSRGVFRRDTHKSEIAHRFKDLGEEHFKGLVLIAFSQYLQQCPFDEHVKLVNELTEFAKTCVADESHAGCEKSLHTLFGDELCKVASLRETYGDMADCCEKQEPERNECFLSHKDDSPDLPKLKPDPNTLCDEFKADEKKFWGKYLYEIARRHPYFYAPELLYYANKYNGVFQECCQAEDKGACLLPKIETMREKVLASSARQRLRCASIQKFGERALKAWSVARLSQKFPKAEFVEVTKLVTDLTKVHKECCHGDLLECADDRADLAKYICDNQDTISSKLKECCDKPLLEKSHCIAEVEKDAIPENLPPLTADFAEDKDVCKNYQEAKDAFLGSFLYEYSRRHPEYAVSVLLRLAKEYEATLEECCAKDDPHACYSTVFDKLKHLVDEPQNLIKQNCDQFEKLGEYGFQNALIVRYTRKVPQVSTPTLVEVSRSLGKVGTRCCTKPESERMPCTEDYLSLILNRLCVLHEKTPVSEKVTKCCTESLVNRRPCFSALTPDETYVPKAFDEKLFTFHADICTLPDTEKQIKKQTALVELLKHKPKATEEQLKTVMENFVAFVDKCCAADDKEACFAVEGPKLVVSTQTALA
# Sequence of Torsin-1A-interacting protein 1 (Homo sapiens) (Q5JTV8 whole entry, looked up): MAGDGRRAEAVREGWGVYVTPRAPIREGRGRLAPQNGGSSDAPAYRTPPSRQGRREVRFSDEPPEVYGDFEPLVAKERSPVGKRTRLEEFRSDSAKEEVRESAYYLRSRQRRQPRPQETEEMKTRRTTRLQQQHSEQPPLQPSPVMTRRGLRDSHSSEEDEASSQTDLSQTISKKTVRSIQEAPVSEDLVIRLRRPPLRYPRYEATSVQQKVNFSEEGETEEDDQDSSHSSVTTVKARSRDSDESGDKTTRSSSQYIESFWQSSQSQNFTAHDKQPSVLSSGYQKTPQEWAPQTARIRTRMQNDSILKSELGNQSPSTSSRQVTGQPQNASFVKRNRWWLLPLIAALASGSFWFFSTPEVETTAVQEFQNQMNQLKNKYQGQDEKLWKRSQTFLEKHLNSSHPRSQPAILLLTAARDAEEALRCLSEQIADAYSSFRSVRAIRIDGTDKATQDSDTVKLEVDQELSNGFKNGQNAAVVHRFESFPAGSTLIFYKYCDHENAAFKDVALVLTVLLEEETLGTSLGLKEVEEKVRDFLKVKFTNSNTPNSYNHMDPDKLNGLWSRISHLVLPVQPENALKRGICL
# Sequence of Left-right determination factor 2 (Homo sapiens) (O00292 whole entry, looked up): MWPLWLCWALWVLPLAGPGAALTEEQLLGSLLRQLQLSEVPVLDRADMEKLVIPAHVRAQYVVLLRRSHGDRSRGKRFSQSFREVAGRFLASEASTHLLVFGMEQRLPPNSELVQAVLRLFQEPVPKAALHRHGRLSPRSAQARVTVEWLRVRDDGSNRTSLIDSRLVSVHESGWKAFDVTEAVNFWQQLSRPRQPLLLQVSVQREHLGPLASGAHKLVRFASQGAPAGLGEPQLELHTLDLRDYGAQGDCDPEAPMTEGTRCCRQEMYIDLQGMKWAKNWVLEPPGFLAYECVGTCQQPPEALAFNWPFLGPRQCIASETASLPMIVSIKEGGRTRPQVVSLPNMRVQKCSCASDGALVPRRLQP
# Sequence of Alpha-bungarotoxin (Bungarus multicinctus) (P60615 whole entry, looked up): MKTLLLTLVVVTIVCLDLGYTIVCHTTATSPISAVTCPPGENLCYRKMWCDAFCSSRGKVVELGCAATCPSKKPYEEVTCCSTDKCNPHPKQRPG
SMILES,composite z-score [1],z-score [2],composite z-score [3],composite z-score [4],composite z-score [5],composite z-score [6],composite z-score [7],composite z-score [8],composite z-score [9],composite z-score [10],composite z-score (Albumin (Bos taurus)),composite Z-score [11],composite z-score [12],composite z-score [13],composite z-score [14],composite z-score [15],composite z-score [16],composite z-score (Sam68 (KHDRBS1)),composite z-score [17],composite z-score [18]
CC=CC(O)C1C=CC2C(=O)NC(=O)C2N1Nc1ccc(Cl)cc1Cl (stereo not given),0.342,-0.0813,0.483,0.498,0.0224,-0.0194,0.199,0.353,0.685,0.64,0.7,1.23 (inactive),0.033,-0.0698,0.59,1.72,0.465,-0.227,0.853,-0.953
C[N+](C)(C)CCCC[C@@H]1NC(=O)[C@H]2C[C@@H](C(=O)NCCCCCNC(=O)CS)[C@@H](c3cccc(OCCO)c3)N2C1=O,-0.0364,-0.709,-0.259,-0.0728,0.297,-0.103,-0.0626,-0.234,0.707,-0.307,0.479,0.518 (inactive),-0.0881,-0.115,0.69,1.63,0.985,0.165,0.245,0.896
COC(=O)C(CC#Cc1ccc2c(c1)[C@]1(C(=O)N2)[C@H](C(=O)N2CCc3cc(OC)c(OC)cc3C2)[C@H]2C(=O)O[C@H](c3ccccc3)[C@H](c3ccccc3)N2[C@@H]1c1ccccc1OCCO)C(=O)OC,-0.099,-2.09,0.815,1.02,-0.509,-0.0161,-0.0289,0.682,1.59,2.65,0.27,0.112 (inactive),0.0793,-0.135,0.59,2.3,-0.461,1.3,0.463,1.14
COc1ccc([Si](C)(C)[C@H]2[C@H](CCO)O[C@@]3(C(=O)N(Cc4cccc(N(C=O)c5ccccc5)c4)c4ccccc43)[C@@H]2C)cc1,1.39,-4.84,0.393,0.909,-0.507,-0.0269,0.0723,0.0199,0.124,0.751,0.291,-0.313 (inactive),0.059,-0.102,0.467,1.28,0.677,1.28,0.293,1.15
O=C(NCc1ccccc1)[C@@H]1c2ccccc2C(=O)N(Cc2ccc(OC(F)(F)F)cc2)[C@H]1c1ccc(CO)cc1,0.259,-1.1,-0.725,-0.437,0.284,-0.0735,-0.0813,0.868,1.15,-0.0863,0.0192,2.41 (inactive),-0.155,-0.11,0.694,2.29,0.633,0.258,-0.431,-0.278
